Targets with a hit are over-represented here; the source holds about 6,500 in all. About 2% of all pairs of compound and target were hits.

Sequence of UniProt Q8IWV7 (Q8IWV7 whole entry): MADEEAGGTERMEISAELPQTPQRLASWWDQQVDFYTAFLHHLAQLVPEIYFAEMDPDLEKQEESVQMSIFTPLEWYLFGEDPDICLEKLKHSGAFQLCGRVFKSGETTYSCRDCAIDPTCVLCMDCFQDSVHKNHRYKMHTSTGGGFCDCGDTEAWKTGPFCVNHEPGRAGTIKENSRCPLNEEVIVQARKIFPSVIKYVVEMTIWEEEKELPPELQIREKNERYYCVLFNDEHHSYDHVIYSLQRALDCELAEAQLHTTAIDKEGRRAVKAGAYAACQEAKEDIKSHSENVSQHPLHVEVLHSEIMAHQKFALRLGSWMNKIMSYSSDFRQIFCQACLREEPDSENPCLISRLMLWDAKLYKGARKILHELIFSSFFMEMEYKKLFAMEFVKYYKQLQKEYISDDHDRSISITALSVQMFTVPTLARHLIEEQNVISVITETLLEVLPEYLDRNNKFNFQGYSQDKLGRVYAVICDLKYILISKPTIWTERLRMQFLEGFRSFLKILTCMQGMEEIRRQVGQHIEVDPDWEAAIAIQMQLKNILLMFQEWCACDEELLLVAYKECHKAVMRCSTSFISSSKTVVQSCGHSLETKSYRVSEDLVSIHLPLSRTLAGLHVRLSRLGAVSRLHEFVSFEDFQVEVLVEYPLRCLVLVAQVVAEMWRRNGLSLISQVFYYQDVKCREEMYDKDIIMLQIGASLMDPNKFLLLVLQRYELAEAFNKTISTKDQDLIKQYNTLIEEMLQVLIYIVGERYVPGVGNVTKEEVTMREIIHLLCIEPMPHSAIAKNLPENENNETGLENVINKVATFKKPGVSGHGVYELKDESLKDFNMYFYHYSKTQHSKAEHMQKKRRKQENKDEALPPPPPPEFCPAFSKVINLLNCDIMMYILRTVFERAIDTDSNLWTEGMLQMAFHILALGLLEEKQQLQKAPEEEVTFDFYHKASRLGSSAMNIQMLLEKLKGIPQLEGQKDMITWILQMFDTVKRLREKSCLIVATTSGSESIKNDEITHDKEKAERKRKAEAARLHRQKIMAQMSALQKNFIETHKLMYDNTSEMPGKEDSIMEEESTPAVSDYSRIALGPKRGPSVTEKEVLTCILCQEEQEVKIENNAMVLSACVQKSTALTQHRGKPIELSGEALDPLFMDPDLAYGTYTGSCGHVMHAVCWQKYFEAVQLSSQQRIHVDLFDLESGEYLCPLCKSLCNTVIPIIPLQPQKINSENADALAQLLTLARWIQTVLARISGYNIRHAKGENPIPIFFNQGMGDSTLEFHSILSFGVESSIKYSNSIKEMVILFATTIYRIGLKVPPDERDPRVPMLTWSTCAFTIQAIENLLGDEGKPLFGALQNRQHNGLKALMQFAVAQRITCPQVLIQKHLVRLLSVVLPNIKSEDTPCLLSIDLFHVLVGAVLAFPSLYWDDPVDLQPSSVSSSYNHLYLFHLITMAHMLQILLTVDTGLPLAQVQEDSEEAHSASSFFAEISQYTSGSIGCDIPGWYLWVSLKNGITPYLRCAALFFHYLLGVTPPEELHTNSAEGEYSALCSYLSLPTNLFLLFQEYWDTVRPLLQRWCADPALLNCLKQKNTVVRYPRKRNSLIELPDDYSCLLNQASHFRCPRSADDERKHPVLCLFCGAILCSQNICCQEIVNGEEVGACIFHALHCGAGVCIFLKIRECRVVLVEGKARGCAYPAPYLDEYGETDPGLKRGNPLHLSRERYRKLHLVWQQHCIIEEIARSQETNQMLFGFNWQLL
Sequence of UniProt Q96SI9 (Q96SI9 whole entry, looked up): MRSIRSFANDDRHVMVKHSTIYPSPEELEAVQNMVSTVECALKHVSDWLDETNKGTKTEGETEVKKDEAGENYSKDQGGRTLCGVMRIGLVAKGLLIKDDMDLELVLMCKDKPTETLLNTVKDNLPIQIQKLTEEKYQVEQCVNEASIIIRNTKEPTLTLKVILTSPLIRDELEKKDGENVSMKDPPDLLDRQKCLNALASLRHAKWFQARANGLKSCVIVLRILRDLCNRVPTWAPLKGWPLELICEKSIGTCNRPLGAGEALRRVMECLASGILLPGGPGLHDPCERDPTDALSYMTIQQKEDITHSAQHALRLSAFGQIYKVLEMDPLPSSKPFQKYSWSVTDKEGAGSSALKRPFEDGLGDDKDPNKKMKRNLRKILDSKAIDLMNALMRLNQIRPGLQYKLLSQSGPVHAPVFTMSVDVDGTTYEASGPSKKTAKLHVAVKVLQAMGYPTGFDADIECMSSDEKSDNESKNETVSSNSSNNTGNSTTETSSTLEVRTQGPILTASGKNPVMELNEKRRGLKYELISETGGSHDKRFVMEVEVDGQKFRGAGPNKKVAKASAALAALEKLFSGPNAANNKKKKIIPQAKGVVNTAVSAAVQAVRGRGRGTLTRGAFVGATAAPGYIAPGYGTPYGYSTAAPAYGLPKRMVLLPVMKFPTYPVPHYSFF
Sequence of UniProt Q86UP2 (Q86UP2 whole entry, looked up): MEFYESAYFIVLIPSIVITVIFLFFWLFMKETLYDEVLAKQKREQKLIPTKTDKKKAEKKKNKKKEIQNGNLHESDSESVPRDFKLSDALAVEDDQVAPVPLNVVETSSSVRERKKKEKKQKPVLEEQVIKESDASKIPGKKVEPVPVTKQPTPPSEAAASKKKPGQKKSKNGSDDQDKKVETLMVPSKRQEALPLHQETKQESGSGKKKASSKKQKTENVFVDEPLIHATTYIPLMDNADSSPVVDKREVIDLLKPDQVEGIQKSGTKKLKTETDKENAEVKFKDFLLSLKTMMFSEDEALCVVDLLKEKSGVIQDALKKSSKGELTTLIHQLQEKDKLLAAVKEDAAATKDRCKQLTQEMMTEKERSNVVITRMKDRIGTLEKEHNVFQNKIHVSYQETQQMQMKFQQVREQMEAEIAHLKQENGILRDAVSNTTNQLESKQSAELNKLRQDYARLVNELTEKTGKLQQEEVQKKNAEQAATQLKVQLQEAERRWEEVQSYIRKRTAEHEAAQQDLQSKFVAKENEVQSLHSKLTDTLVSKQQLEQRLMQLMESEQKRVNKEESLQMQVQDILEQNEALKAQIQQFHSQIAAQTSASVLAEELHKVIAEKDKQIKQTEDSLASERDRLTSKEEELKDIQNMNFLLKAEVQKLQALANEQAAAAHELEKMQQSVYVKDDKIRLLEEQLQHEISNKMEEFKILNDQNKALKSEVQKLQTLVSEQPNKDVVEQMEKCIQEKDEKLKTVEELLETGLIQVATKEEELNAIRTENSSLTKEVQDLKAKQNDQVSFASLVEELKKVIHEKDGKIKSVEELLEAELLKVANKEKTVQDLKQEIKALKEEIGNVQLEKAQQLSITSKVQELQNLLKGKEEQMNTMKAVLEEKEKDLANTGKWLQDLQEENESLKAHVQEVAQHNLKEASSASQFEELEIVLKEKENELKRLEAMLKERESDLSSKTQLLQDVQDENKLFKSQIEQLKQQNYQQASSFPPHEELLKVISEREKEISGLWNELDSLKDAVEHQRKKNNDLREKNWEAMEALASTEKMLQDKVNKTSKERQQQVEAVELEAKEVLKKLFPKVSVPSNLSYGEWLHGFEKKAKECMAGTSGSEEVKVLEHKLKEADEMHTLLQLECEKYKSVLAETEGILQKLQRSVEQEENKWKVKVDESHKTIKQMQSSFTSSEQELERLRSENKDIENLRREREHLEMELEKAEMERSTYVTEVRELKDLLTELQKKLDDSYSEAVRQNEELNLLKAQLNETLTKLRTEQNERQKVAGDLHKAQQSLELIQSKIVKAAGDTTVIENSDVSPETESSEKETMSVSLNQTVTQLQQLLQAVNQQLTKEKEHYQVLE
Sequence of UniProt Q86V48 (Q86V48 whole entry, looked up): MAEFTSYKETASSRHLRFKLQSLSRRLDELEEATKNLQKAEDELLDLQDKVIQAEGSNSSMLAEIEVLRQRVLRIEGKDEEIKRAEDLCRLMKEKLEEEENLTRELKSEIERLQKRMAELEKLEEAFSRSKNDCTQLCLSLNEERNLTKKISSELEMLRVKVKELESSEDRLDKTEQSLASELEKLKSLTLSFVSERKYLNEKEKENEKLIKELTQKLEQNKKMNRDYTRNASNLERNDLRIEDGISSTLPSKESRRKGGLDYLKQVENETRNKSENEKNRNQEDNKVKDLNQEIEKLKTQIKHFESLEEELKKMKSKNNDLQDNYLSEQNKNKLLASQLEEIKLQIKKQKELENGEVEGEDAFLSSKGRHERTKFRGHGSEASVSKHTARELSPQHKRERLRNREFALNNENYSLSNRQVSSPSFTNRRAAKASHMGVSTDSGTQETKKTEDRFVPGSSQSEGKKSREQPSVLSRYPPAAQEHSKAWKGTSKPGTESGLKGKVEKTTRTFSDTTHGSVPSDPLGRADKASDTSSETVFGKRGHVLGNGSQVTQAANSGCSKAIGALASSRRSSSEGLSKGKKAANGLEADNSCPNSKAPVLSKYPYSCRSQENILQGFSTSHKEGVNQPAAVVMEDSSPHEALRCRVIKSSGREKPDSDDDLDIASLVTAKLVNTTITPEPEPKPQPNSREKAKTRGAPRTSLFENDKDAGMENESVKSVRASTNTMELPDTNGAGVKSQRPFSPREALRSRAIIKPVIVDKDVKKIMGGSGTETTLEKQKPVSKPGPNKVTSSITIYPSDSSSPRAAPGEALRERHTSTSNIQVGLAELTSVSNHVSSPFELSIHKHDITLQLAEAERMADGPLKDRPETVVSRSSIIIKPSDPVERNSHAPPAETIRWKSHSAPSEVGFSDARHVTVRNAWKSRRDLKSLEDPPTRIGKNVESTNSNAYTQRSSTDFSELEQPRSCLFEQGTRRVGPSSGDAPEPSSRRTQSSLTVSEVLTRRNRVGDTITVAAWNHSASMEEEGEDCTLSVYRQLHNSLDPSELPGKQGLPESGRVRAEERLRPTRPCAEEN
Sequence of UniProt Q96H20 (Q96H20 whole entry): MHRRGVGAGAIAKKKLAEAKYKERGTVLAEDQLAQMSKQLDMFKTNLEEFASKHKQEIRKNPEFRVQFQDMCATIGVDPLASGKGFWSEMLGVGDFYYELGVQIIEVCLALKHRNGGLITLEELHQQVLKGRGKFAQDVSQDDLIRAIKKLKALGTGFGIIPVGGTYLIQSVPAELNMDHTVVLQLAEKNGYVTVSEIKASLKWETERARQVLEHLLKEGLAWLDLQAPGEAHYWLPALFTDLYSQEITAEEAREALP

Compound in the assay: COC(=O)C#Cc1ccccc1 [methyl 3-phenylpropiolate]
Kind of assay: log2 ratio of iodoacetamide-alkyne labeling of the cysteine site, DMSO over compound (competition); higher = stronger covalent engagement of the cysteine by the compound, active = 1 or more. The note with it: 500 µM; treatment time 1 h; system: HEK293T cell lysate. The essentials: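 Three replicates, each with duplicate channels, were prepared from HEK293T lysate (2 mg/mL) treated with vehicle or electrophile at 500 µM for 1 h at ambient temperature. Iodoacetamide alkyne was then applied for 1 h, and samples were clicked to sCIP-TMT reagents, pooled, trypsin-digested overnight at 37 °C, enriched on streptavidin, acid-eluted and analysed on Orbitrap Eclipse LC-MS/MS with FAIMS, with FragPipe quantification. The log2 competition ratio per cysteine is the mean control-channel divided by the mean compound-channel reporter intensity. Cysteines quantified in only one replicate were left out.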
As to UBR1 C1603 (UniProt Q8IWV7), the “log2 ratio of iodoacetamide-alkyne labeling” value (from here on “log2 ratio”) is 0.433 (inactive).

As for ACD C406 (UniProt Q96AP0), the “log2 ratio” value was 0.713 (inactive).

Regarding SEC14L1 C258 (UniProt Q92503), the “log2 ratio” value was 0.208 (inactive).

Consider SNF8 C72 (UniProt Q96H20), for which the “log2 ratio” value is 0.2 (inactive).

Consider LUZP1 C969 (UniProt Q86V48), for which the “log2 ratio” value is 1.01 (active).

For KTN1 C1105 (UniProt Q86UP2), the “log2 ratio” value was 0.28 (inactive).

On to LPP C468 (UniProt Q93052), for which the “log2 ratio” value is 0.118 (inactive).

With STRBP C40 (UniProt Q96SI9), the “log2 ratio” value is 0.168 (inactive).

For the target GATAD2B C423 (UniProt Q8WXI9), the “log2 ratio” value is 0.12 (inactive).

On to UniProt Q86Y56_C409, for which the “log2 ratio” value is 0.492 (inactive).

Regarding DDX1 C110 (UniProt Q92499), the “log2 ratio” value was 0.315 (inactive).

For PHF6 C28 (UniProt Q8IWS0), the “log2 ratio” value is 0.287 (inactive).

For the target CAND1 C275 (UniProt Q86VP6), the “log2 ratio” value was -0.226 (inactive).

The record behind these values is the supplement of paper PMC11006884.
